Laboratory results from the supplement of paper PMC8387472.

How the values were obtained:
Test in all cases: fraction of edited reads among all mapped reads; higher = more Cas9 editing
Details in all cases: mESC; 2uM; 72 h treatment, harvest day 5
[1] = compound: CC(=O)O/N=C1\C(=O)N(Cc2cc(Cl)ccc2Cl)c2ccc(Cl)cc21
[2] = compound: CC(C)(C#N)c1ccc(N2C(=O)OCc3cnc4ccc(-c5cnc6ccccc6c5)cc4c32)cc1
[3] = compound: CCCCOc1c(C(=O)c2c(F)cc(C)cc2F)c[nH]c2nncc1-2
[4] = compound: CCN1CCN(CC(=O)Nc2ccc(-c3cccc4c(=O)cc(N5CCOCC5)oc34)c3sc4ccccc4c23)CC1
[5] = compound: CCc1c2c(nc3ccc(OC(=O)N4CCC(N5CCCCC5)CC4)cc13)-c1cc3c(c(=O)n1C2)COC(=O)[C@]3(O)CC [Irinotecan HCl Trihydrate]
[6] = compound: CCn1c(=O)c(-c2ccc(Cl)cc2Cl)cc2cnc(Nc3ccc(N4CCNCC4)c(F)c3)nc21
[7] = compound: CNc1ccc([N+](=O)[O-])c(Nc2ccc3[nH]ncc3c2)n1
Rifapentine = compound: CO[C@H]1/C=C/O[C@@]2(C)Oc3c(C)c(O)c4c(O)c(c(/C=N/N5CCN(C6CCCC6)CC5)c(O)c4c3C2=O)NC(=O)/C(C)=C\C=C\[C@H](C)[C@H](O)[C@@H](C)[C@@H](O)[C@@H](C)[C@H](OC(C)=O)[C@@H]1C [Rifapentine]
[8] = compound: COc1ccccc1-c1cc(Nc2cccc(CS(N)(=O)=O)c2)ncn1
[9] = compound: C[C@@H]1CN(CC(=O)Nc2ccc3c(c2)Cc2cccc(-c4cc(=O)cc(N5CCOCC5)o4)c2S3)C[C@H](C)O1
[10] = compound: Cc1cc(C)nc(SCC(=O)Nc2ncc(Cc3cccc4ccccc34)s2)n1
[11] = compound: Cc1ccc(C(=O)NCCCCCC(=O)Nc2ccccc2N)cc1
[12] = compound: Cc1cccc(CC(=O)N2CCc3c2ccc(-c2cn(C)c4ncnc(N)c24)c3F)n1
[13] = compound: NC(=O)c1ccc2nc(-c3ccc(Oc4ccc(Cl)cc4)cc3)[nH]c2c1 [Chk 2 inhibitor II (BML-277)]
Tucidinostat (Chidamide) = compound: Nc1cc(F)ccc1NC(=O)c1ccc(CNC(=O)/C=C/c2cccnc2)cc1 [Tucidinostat (Chidamide)]
Pemetrexed = compound: Nc1nc2[nH]cc(CCc3ccc(C(=O)N[C@@H](CCC(=O)O)C(=O)O)cc3)c2c(=O)[nH]1 [Pemetrexed]
[14] = compound: Nc1ncnc2c1c(-c1cnc3[nH]ccc3c1)nn2C1CCCC1
[15] = compound: O=C(c1cccc(Cl)c1F)N1CCN(Cc2cccc(Nc3nccs3)n2)CC1
Kenpaullone = compound: O=C1Cc2c([nH]c3ccc(Br)cc23)-c2ccccc2N1 [Kenpaullone]
Genistein = compound: O=c1c(-c2ccc(O)cc2)coc2cc(O)cc(O)c12 [Genistein]

| Target | fraction of edited reads among all mapped reads [1] | fraction of edited reads among all mapped reads [2] | fraction of edited reads among all mapped reads [3] | fraction of edited reads among all mapped reads [4] | fraction of edited reads among all mapped reads [5] | fraction of edited reads among all mapped reads [6] | fraction of edited reads among all mapped reads [7] | fraction of edited reads among all mapped reads (Rifapentine) | fraction of edited reads among all mapped reads [8] | fraction of edited reads among all mapped reads [9] | fraction of edited reads among all mapped reads [10] | fraction of edited reads among all mapped reads [11] | fraction of edited reads among all mapped reads [12] | fraction of edited reads among all mapped reads [13] | fraction of edited reads among all mapped reads (Tucidinostat (Chidamide)) | fraction of edited reads among all mapped reads (Pemetrexed) | fraction of edited reads among all mapped reads [14] | fraction of edited reads among all mapped reads [15] | fraction of edited reads among all mapped reads (Kenpaullone) | fraction of edited reads among all mapped reads (Genistein) |
| --- | --- | --- | --- | --- | --- | --- | --- | --- | --- | --- | --- | --- | --- | --- | --- | --- | --- | --- | --- | --- |
| 29.0 (DMSO control at this site: 1-bp insertion 0.084, MH deletion 0.745, edited 0.133) TTGATGAACTTCCTCTTCTTCTCATGTCTCCGGTCTCCGGTAGGCCACGTGCATGGCCACT | 0.166 | 0.157 | 0.153 | 0.073 | 0.196 | 0.142 | 0.167 | 0.256 | 0.172 | 0.0736 | 0.239 | 0.147 | 0.189 | 0.165 | 0.129 | 0.13 | 0.144 | 0.0932 | 0.261 | 0.18 |
| 17.0 (DMSO control at this site: 1-bp insertion 0.112, MH deletion 0.348, edited 0.058) CCATAGCGCGATAAATATGACGGCTCATCCTGTATGACGGCTCATCCTGTATCAACTGTCC | 0.0666 | 0.0797 | 0.0794 | 0.0411 | 0.0882 | 0.0594 | 0.0812 | 0.115 | 0.0964 | 0.0394 | 0.123 | 0.0669 | 0.086 | 0.0753 | 0.0619 | 0.0836 | 0.0703 | 0.0546 | 0.184 | 0.0864 |
| 46.0 TTAAGAGCAATGTTCACGCAACTTGAAATTATATCTGTGGTCTTCAAATTGTCTTTTGTCA | – | 0.109 | 0.106 | – | – | – | 0.099 | 0.157 | – | – | – | 0.1 | – | – | 0.0602 | 0.136 | 0.105 | – | – | 0.116 |
| 25.0 (DMSO control at this site: 1-bp insertion 0.017, MH deletion 0.774, edited 0.143) GGGCCTGAATGGTGTGGACATCTACTCGCTGGTGAGCTGGTGACTGAAAACATTCAGTGGC | 0.18 | 0.183 | 0.184 | 0.0836 | 0.211 | 0.167 | 0.199 | 0.306 | 0.205 | 0.0682 | 0.278 | 0.159 | 0.228 | 0.194 | 0.14 | 0.16 | 0.15 | 0.109 | 0.31 | 0.203 |
| 19.0 (DMSO control at this site: 1-bp insertion 0.121, MH deletion 0.101, edited 0.057) TCTGCAGGGGTCGGAACCCGGGGGCTAGGGCTATCCCGGGGGCTAGGGCTATTAGCGAACC | 0.0656 | 0.0719 | 0.0679 | 0.0342 | 0.0806 | 0.0564 | 0.0687 | 0.0905 | 0.087 | 0.0476 | 0.112 | 0.0637 | 0.0933 | 0.0726 | 0.0662 | 0.0698 | 0.0701 | 0.0542 | 0.141 | 0.0811 |
| 27.0 CCAGAATTAGAACATATCATCTGGACCCTTTTCCATCTGGACCCTTTTCCAGCACACCCTG | 0.0506 | 0.055 | 0.0501 | – | 0.0605 | – | 0.0612 | 0.0829 | 0.0745 | – | 0.0968 | 0.0456 | – | – | 0.0322 | – | 0.0403 | – | 0.141 | 0.0708 |
| 2.0 (DMSO control at this site: 1-bp insertion 0.364, MH deletion 0.356, edited 0.125) GGTGCCCCCGAGACCTACGCGAACCGAAATCGATGTCCGGTGCGCAAGCAGGGCTGGCGTC | 0.141 | 0.129 | 0.143 | 0.0564 | 0.191 | 0.14 | 0.176 | 0.228 | 0.172 | 0.121 | 0.231 | 0.128 | 0.18 | 0.147 | 0.115 | 0.129 | 0.137 | 0.102 | 0.286 | 0.169 |
| 39.0 (DMSO control at this site: 1-bp insertion 0.328, MH deletion 0.371, edited 0.204) CTGCACAGTCACTTAGGATAGGAGAAGATGATGTATAGGGTTTAGTGGGAGATGTTGCAAG | 0.191 | 0.182 | 0.214 | 0.0792 | 0.252 | 0.192 | 0.223 | 0.335 | 0.248 | 0.191 | 0.3 | 0.189 | 0.29 | 0.229 | 0.184 | 0.177 | 0.196 | 0.141 | 0.328 | 0.231 |
| 35.0 (DMSO control at this site: 1-bp insertion 0.01, MH deletion 0.72, edited 0.098) CCACTTTTAGAGAGGGTGAAAATCATCAGTTATCATCAGGGCAACAAATTGCTTTCTCCTA | – | 0.143 | – | 0.0527 | 0.166 | 0.111 | 0.148 | 0.208 | 0.151 | 0.0395 | 0.179 | 0.117 | 0.147 | 0.122 | 0.0981 | 0.104 | 0.108 | 0.0696 | 0.209 | 0.151 |
| 32.0 (DMSO control at this site: 1-bp insertion 0.03, MH deletion 0.85, edited 0.898) AGAAGTCCAGGATCAGGGGGACTGGGGTCGGGAGGGTGGGGCAGGAAGGAAGCCAGAATCA | 0.893 | 0.917 | 0.893 | 0.793 | 0.944 | 0.929 | 0.921 | 0.946 | 0.934 | 0.841 | 0.946 | 0.904 | 0.925 | 0.917 | 0.9 | 0.87 | 0.891 | 0.849 | 0.951 | 0.923 |
| 0.0 (DMSO control at this site: 1-bp insertion 0.463, MH deletion 0.339, edited 0.14) AGGATTACCGAGACCTACGCGAACCGAAATCGCTGTCCGGTGCGCAAGCAGGGCTGGCGTC | 0.147 | 0.154 | 0.172 | 0.0626 | 0.218 | 0.155 | 0.203 | 0.274 | 0.213 | 0.15 | 0.241 | 0.152 | 0.222 | 0.17 | 0.139 | 0.149 | 0.173 | 0.122 | 0.329 | 0.187 |
| 21.0 CGATTGAGAGTCAAACGGGCCAGAAAACTCCGGGAACGGGCCAGAAAACTCCGGGGCATGG | 0.124 | 0.106 | 0.132 | 0.0441 | 0.152 | – | 0.141 | 0.199 | 0.144 | 0.046 | 0.198 | 0.121 | – | 0.14 | 0.116 | 0.124 | 0.103 | – | 0.273 | 0.136 |
| 5.0 (DMSO control at this site: 1-bp insertion 0.214, MH deletion 0.567, edited 0.105) CGCTGACCCGAGACCTACGCGAACCGAAATCGGCGACCGGTGCGCAAGCAGGGCTGGCGTC | 0.13 | 0.128 | 0.133 | 0.0591 | 0.169 | 0.13 | 0.145 | 0.226 | 0.163 | 0.085 | 0.215 | 0.121 | 0.171 | 0.149 | 0.108 | 0.124 | 0.116 | 0.0928 | 0.248 | 0.157 |
| 41.0 (DMSO control at this site: 1-bp insertion 0.022, MH deletion 0.754, edited 0.115) AAAGAGACAGCAGGTATGAATCCATCTTCCTGACCCTTGGGACCAGCCGGGGCAGTGAAGC | 0.135 | 0.15 | 0.152 | 0.0542 | 0.19 | 0.126 | 0.162 | 0.23 | 0.171 | 0.0671 | 0.227 | 0.138 | 0.172 | 0.157 | 0.121 | 0.12 | 0.113 | 0.0798 | 0.25 | 0.169 |
| 43.0 (DMSO control at this site: 1-bp insertion 0.134, MH deletion 0.714, edited 0.104) AGTTTAACTTACTCCGGCCAAAAAAGAACTGCACCTCTGGAGCGGGTTAGTGGTGGTGGTA | 0.15 | 0.143 | 0.151 | 0.0617 | 0.184 | 0.119 | 0.164 | 0.218 | – | 0.0771 | 0.219 | 0.137 | 0.172 | 0.155 | 0.116 | 0.093 | 0.126 | 0.0909 | 0.271 | 0.179 |
| 18.0 (DMSO control at this site: 1-bp insertion 0.114, MH deletion 0.789, edited 0.094) GCGCAAGTGCATAAGTTTTTCTTAAGGCGTGCCTTTAAGGCGTGCCTTTGTCGGTCCTGGA | 0.103 | 0.109 | 0.105 | 0.064 | 0.111 | 0.0889 | 0.116 | 0.175 | 0.122 | 0.0564 | 0.155 | 0.0986 | 0.121 | 0.106 | 0.0855 | 0.0951 | 0.0956 | 0.0736 | 0.162 | 0.131 |
| 38.0 (DMSO control at this site: 1-bp insertion 0.063, MH deletion 0.487, edited 0.17) GGGCTGGGTGCTAAAATGAGGAGCTCCAAGAAGACTGAGGTGAACCTGGAGGCCCCTGAGC | 0.178 | 0.169 | 0.188 | 0.0737 | 0.243 | 0.147 | 0.206 | 0.26 | 0.204 | 0.107 | 0.27 | 0.178 | 0.197 | 0.187 | 0.181 | 0.167 | 0.146 | 0.128 | 0.316 | 0.198 |
| 30.0 (DMSO control at this site: 1-bp insertion 0.074, MH deletion 0.67, edited 0.142) GAGCTGGCATGAGTATTTGTGCCACATGGCTCCCACATGGCTCCACATGCAAGTTTGAAAC | 0.142 | 0.149 | 0.158 | 0.066 | 0.204 | 0.156 | 0.187 | 0.224 | 0.177 | 0.134 | 0.226 | 0.147 | 0.212 | 0.179 | 0.129 | 0.148 | 0.143 | 0.112 | 0.286 | 0.191 |
